Bioassay records as filed in PubChem BioAssay.
Sm TGR inh: S. mansoni TGR enzyme inhibition | purified TGR, DTNB reduction, TNB absorbance 405 nm | Potency, µM (titrated, usually from 114 µM), for the others: at the highest dose activity change, negative = inhibition, usual class: inhibitors | actives 3% (n = 360,000) | AID 485364; note: nearly all actives have a fitted effect of over 60% in size
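First, TGR (20 nM dispensed) and NADPH were mixed with compound. Second, a 15 min room-temperature incubation followed. Third, further NADPH and then DTNB were added to start the reaction. Finally, TNB absorbance was monitored kinetically.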
TbPYK inhibitor: blocks Trypanosoma brucei pyruvate kinase; actives 0.12% (n = 410,000); Potency, µM (titrated, usually from 76.8 µM), for the others: at the top dose activity, negative = inhibition, actives largely listed as inhibitors; AID 624173; TbPYK enzyme, Kinase-Glo Plus ATP luminescence, 45 min; Q57TT1; note: nearly all actives have a fitted effect of over 50% in size
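Readout: single end-point luminescence (Kinase-Glo Plus, 10 min). Reaction conditions were TbPYK/substrate plus 130 uM ADP, 45 min at RT, pH 7.2 TEA buffer. No-enzyme wells served as controls, and data were normalized before concentration-response fitting.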
LmPK inhibitor: blocks Leishmania mexicana pyruvate kinase activity; purified LmPK, Kinase-Glo ATP luminescence, 1 h; Potency, µM (top dose mostly 57.5 µM), inactives show at the top dose activity change, negative = inhibition, most hits filed as inhibitors; actives 0.37% (n = 290,000)
Target sequence (Q27686 whole entry, looked up): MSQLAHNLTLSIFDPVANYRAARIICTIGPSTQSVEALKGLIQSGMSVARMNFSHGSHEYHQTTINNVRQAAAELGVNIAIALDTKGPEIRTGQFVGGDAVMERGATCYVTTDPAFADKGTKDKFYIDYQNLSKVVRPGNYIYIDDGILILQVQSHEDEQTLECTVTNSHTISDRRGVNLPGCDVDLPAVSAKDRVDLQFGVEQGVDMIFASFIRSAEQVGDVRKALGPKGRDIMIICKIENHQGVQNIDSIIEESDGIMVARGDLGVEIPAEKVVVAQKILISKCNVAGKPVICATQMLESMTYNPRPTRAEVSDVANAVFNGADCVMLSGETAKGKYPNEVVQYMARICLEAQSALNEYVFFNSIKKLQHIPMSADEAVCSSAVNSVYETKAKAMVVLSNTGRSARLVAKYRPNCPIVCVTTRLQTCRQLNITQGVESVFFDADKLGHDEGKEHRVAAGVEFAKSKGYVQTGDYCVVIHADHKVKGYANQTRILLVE
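ATP generated from ADP (0.1 mM) and PEP (0.5 mM) by 0.1 nM LmPK over 1 h at room temperature (pH 7.2 imidazole buffer) was detected by coupled luciferase luminescence. Values were normalized to uninhibited and no-enzyme wells.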
RE007 growth inh: less growth of the S. pombe RE007 Vpr strain; AID 651644; S. pombe RE007 Vpr strain, BacTiter-Glo ATP luminescence, 24 h; Potency, µM (doses to about 92.2 µM), for inactives: top-dose activity change, negative = less growth, hits mostly inhibitors; actives 0.21% (n = 360,000); active = well fitted falling curve with a large enough effect; inconclusive = small, poorly fitted or top-dose-only effect; inactive = no such curve, though single readings can be large or run the other way; note: nearly all actives have a fitted effect of over 50% in size
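Fission yeast strain RE007, carrying one chromosomally integrated HIV-1 vpr copy, was seeded at OD 0.01 in PMG+AL medium with 23 nL pinned compound. After 24 h at 30 °C and 99% humidity, viability was read by BacTiter-Glo luminescence.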
AMA1 RON2 block: inhibitors of Plasmodium falciparum AMA1-RON2 interaction. AlphaScreen AMA1-biotinylated RON2 peptide binding. Potency, µM (doses to about 58.2 µM), for inactives: at the highest dose activity change, negative = inhibition, hits mostly inhibitors. actives 0.2% (n = 360,000);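 note: 0% = vehicle wells and -100% = peptide control; nearly all actives have a fitted effect of over 45% in size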
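AMA1 (3D7) with his tag at 25 nM final met compounds first, then biotinylated RON2 peptide at 25 nM; detection used donor plus acceptor beads, 10 µg/mL apiece, read by AlphaScreen after 30 min at room temperature.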
* hit, by the source's call; ? = inconclusive; · = not tested or not shown; ! = not active in a repeat; [ ] = remark or other dose. Shown are actives, neighbours in structure and some others; about 3.2% of the full set was active somewhere. Unless noted, calls come from the whole dose curve; as a rule, active = well fitted curve in the direction sought with a large enough effect; inconclusive = small, poorly fitted or top-dose-only effect, or another doubt; inactive = no such curve, though single readings can be large; an effect the other way counts as inactive or inconclusive. Unless noted, % is set by controls: 0 for no effect and ±100 for the full control effect; potency is the fitted concentration of half-maximal effect.

SMILES	Sm TGR inh	TbPYK inhibitor	LmPK inhibitor	RE007 growth inh	AMA1 RON2 block
CCOc1ccc(N2C(=O)CC(NC3CCN(C(=O)c4cccc(Cl)c4)CC3)C2=O)cc1 (stereo not drawn)	8%	3%	-9%	?	10%
COc1ccc2cc1Oc1ccc(cc1)CC1c3c(cc(OC)c4c3Oc3cc5c(cc3O4)CCNC5C2)CCN1C (stereo not drawn)	10%	0%	2%	2%	14µM*
COc1ccc(C(=O)Nc2ccc(C)cn2)c(OC)c1	5%	-18%	14µM*	?	-6%
O=C(COC(=O)/C=C/c1ccco1)NCCc1ccccc1	22µM*	-4%	-2%	16%	3%
COc1ccccc1N1C(=O)C(Cl)=C(Nc2ccccc2O)C1=O	8.9µM*	-21%	0%	-14%	8%
COc1ccc(Cn2c(C(=O)O)c(CNCCc3ccco3)c3ccc(OC)cc32)cc1	45µM*	8%	·	·	·
CC(=O)C1=C(c2ccc(Br)cc2)N(C(C)=O)n2c(nnc2C2CCCCC2)S1	17%	-5%	·	·	·
CCOc1ccc(C2c3c(oc4cc(C)c(C)cc4c3=O)C(=O)N2CCCN2CCOCC2)cc1 (stereo not drawn)	-15%	-1%	13%	-4%	6%
CCOC(=O)c1ccc(N2CSC3=C(C#N)C(c4ccc(OC)cc4OC)CC(=O)N3C2)cc1 (stereo not drawn)	?	?	1%	-15%	8%
COc1ccc(OC)c(NC(=O)c2cc(S(=O)(=O)NCc3ccco3)ccc2F)c1	1%	-6%	0%	12%	7%
CN(Cc1ccccc1)C(=O)CCS(=O)(=O)c1ccc2c(c1)n(C)c(=O)c(=O)n2C	22µM*	-3%	0%	-8%	-7%
COC(=O)C(N)Cc1ccc(O)cc1 (stereo not drawn)	10%	0%	-4%	15%	6%
COc1ccc(C(C)=O)cc1CSc1nc2cc(C(=O)O)ccc2c(=O)n1Cc1ccccc1	22µM*	0%	1%	15%	-9%
COc1cc2c(C(=O)N3CCN(c4cccc(C)c4)C(C)C3)cn(CC(C)C)c(=O)c2cc1OC (stereo not drawn)	-11%	-6%	·	·	·
Cc1ccsc1C=Nc1ccc(O)cc1	18µM*	-14%	-19%	-10%	23%
O=C(COc1ccccc1)Nc1ccccc1C(=O)OCc1cc(=O)n2nc(C3CC3)sc2n1	4%	3%	·	·	·
Cc1nn(C)c(=O)n1-c1ccc(OCc2ccccc2)cc1	-8%	-17%	14µM*	-10%	-5%
Cc1ccc(C)c(NC(=O)CCc2c(C)nn(-c3ccc(N4CCCC4)nn3)c2C)c1	5%	3%	·	·	·
Cc1ccc2cccnc2c1NC(=S)NC(=O)c1ccccc1	35µM*	-8%	8%	-13%	41%
CCOC(=O)c1ccc(N2CCN(c3cccc(Cl)c3)CC2)c(NC(=O)Nc2ccc(OC)cc2OC)c1	3%	-14%	·	·	·
CCOc1ccc(-c2oc3cc(Cl)ccc3c(=O)c2O)cc1OC	-2%	-9%	·	·	·
Cc1nc(NC(=O)CCl)sc1C(=O)N(C)C	16µM*	-2%	4%	-10%	4%
CCc1nc(Oc2cccc(F)c2)c2oc3ccccc3c2n1	9%	2%	·	·	·
COc1ccc(C(CC(=O)Nc2ccc(C(C)=O)cc2)N2Cc3ccccc3C2=O)cc1 (stereo not drawn)	9%	0%	·	·	·
NC(=O)C1=C[C@@H](c2coc3ccccc3c2=O)C[C@@H](OCCCCO)O1	1%	-1%	0%	13%	12%
SMILES	Sm TGR inh	TbPYK inhibitor	LmPK inhibitor	RE007 growth inh	AMA1 RON2 block
CC1CCCCC1NC(=O)COC(=O)/C=C/c1ccco1 (stereo not drawn)	40µM*	0%	·	-2%	0%
COc1ccc2c(c1)c1ncn(Cc3ccc(F)cc3)c(=O)c1n2C	0%	-2%	9%	1%	11%
CN(C)c1cccc2c(C=C(C#N)C#N)ccc(N(C)C)c12	25µM*	?	-22%	-6%	-12%
CCN1CCN(C(c2cccc(OC)c2OC)c2nnnn2Cc2ccco2)CC1 (stereo not drawn)	0%[57.1 µM]	-1%	-6%	-6%	8%
N#Cc1c(SCC(=O)Nc2nccs2)sc2c(O)cc(=O)[nH]c12	50µM*	-8%	-2%	10%	19%
CC(C)CCn1c(=O)c2ccccc2n2c(CN3CCCC3)nnc12	6%	0%	-2%	-3%	64%
C#CCOCCOCCOCCNc1nc(N2CCN(C(=O)CCCCCCCCCCNC(=O)[C@@H](CCC(=O)O)n3cc(CCCCCN)nn3)CC2)nc(N2CCN(C(=O)CCCCCCCCCCNC(=O)[C@H](CCCCN)n3cc(C[C@@H](C)CC)nn3)CC2)n1	-27%	0%	·	4%	?
O=C(CSc1nnc(-c2ccncc2)n1Cc1ccco1)OC1CCCCC1	40µM*	-1%	10%	-3%	-1%
N#CC1=C2SCN(c3ccccc3)CN2C(=O)CC1c1c(Cl)cccc1Cl (stereo not drawn)	0%	2.5µM*	-12%	-4%	8%
COCCN(C(=O)CCl)C(C(=O)NC1CCCCC1)c1ccccc1C (stereo not drawn)	3.5µM*	-7%	1%	-18%	8%
Oc1c(C=NCc2ccc(F)cc2)[nH]c2ccc(Br)c(Cl)c12	32µM*	·	-1%	·	·
COc1ccc(CN2C(=O)NC(=O)/C(=C\c3ccco3)C2=O)cc1	?	?	22%	-14%	?
CC1(C)Cc2c(c(-c3ccco3)nc3sc4c(NCCCO)ncnc4c23)CO1	2µM*	?	6%	0%	-22%
O=C(NC(=S)NC1CCCCC1)c1ccccc1	1µM*	3%	1%	-27%	-2%
CCOC(=O)c1ccc(N2C(=O)CC(N3CCOCC3)C2=O)cc1 (stereo not drawn)	?	4%	-4%	35µM*	-8%
Cc1cc(C)n(-c2nc(C)c(C)c(=O)n2CC(=O)Nc2ccc(Cl)c(Cl)c2)n1	5%	-2%	·	·	·
O=C1CN(S(=O)(=O)c2ccc(F)cc2)c2ccccc2N1	0%	-5%	-7%	-3%	1%
COc1cccc(C(=O)NN2c3ccccc3CCc3ccccc32)c1	5%	-1%	3%	-1%	-14%
O=C(O)c1ccc2c(c1)[C@@H]1C=CC[C@@H]1[C@H](c1ccccn1)N2	·	-15%	·	-9%	13µM*
Cc1c(Br)c(O)c(Br)c2sc(=O)oc12	2.8µM*	?	0%	-17%	?
CCc1ccc(S(=O)(=O)/N=C2\C=CC(=O)c3ccccc32)cc1	8.9µM*	·	-15%	·	·
O=C(COC(=O)c1ccc([N+](=O)[O-])o1)Nc1cccc2ccccc12	14µM*	-1%	0%	-13%	-5%
COc1ccc(-c2nc(CCNC(=O)c3c(F)cccc3Cl)cs2)cc1	11%	-4%	·	·	·
NC(=O)c1c(NC(=O)CN2CCOCC2)sc2c1CCC2	35µM*	1%	0%	-12%	15%
CN(C)c1ccc(N=Nc2nccs2)cc1	·	-8%	·	?	11µM*
O=C1c2cccc(Sc3ccccc3)c2C(=O)c2c(Sc3ccccc3)cccc21	9%	?	-1%	-1%	?
